KB-V1 cytotox: KB-V1 MDR subline cytotoxicity | Potency, µM (highest dose often 46.1 µM), usual class: cytotoxic | KB-V1 MDR cells viability, CellTiter-Glo, 72 h | AID 1347076 | hit rate 3.4% among 400,000; also: potency is read from the fitted curve at half-maximal effect; % is scaled to controls: 0 for no effect and ±100 for the full control effect; nearly all actives have a fitted effect of over 60% in size
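Readout: CellTiter-Glo luminescence, 10 min after addition. Cells: KB-V1 MDR subline, 72 h at 37 degrees C with compound. Analysis: corrected, normalized data fitted to concentration-effect curves.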
KB-3-1 tox: kills parental KB-3-1 adenocarcinoma cells | hit rate 1.4% among 400,000 | Potency, µM (titrated, usually from 46.1 µM), actives largely listed as cytotoxic | KB-3-1 viability, CellTiter-Glo ATP luminescence, 72 h; also: potency is read from the fitted curve at half-maximal effect; % is scaled to controls: 0 for no effect and ±100 for the full control effect; nearly all actives have a fitted effect of over 60% in size
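72 h, 37 °C compound treatment of KB-3-1 parental cells; CellTiter-Glo added, 10 min, luminescence read. Data corrected against DMSO-only plates and normalized before curve fitting.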
KCNH2 3.1 inh: KCNH2 3.1 (human) potassium channel inhibition | activity change, % (tested at about 1.8 µM) | hit rate 0.95% among 340,000 | U2OS KCNH2 3.1, thallium flux FluxOr; hits give low values;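 active = maximum activity change below -70%; inconclusive = maximum activity change from -70% to -50%; inactive = maximum activity change above -50%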;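 also: thallium influx rate constant from kinetic fluorescence after stimulation buffer; % is scaled to controls: 0 for no effect and ±100 for the full control effect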
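Measured as rate of thallium-driven FluxOr signal in transduced U2OS cells carrying the 3.1 channel, read kinetically for 2 min upon stimulation; values are rate constants scaled to DMSO control wells.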
MCF10A rereplic: induces DNA re-replication in MCF 10a normal breast cells; MCF 10A DNA re-replication, Hoechst nuclear intensity, 48 h; hit rate 2.9% among 350,000; Potency, µM (highest dose often 46.1 µM), for the others: top-dose activity, positive = re-replication, usual class: activators; also: potency is read from the fitted curve at half-maximal effect; % of control where 0% means no effect; nearly all actives have a fitted effect of over 50% in size
KCNH2 WT inh: blocks the wildtype human KCNH2 potassium channel; U2OS, BacMam KCNH2, thallium flux FluxOr; hits give low values; activity change, % at 1.84 µM; hit rate 0.37% among 340,000; AID 720551;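 active = maximum activity change below -70%; inconclusive = maximum activity change between -70% and -50%; inactive = maximum activity change above -50%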; also: % is scaled to controls: 0 for no effect and ±100 for the full control effect
Target sequence (Q12809 whole entry, looked up): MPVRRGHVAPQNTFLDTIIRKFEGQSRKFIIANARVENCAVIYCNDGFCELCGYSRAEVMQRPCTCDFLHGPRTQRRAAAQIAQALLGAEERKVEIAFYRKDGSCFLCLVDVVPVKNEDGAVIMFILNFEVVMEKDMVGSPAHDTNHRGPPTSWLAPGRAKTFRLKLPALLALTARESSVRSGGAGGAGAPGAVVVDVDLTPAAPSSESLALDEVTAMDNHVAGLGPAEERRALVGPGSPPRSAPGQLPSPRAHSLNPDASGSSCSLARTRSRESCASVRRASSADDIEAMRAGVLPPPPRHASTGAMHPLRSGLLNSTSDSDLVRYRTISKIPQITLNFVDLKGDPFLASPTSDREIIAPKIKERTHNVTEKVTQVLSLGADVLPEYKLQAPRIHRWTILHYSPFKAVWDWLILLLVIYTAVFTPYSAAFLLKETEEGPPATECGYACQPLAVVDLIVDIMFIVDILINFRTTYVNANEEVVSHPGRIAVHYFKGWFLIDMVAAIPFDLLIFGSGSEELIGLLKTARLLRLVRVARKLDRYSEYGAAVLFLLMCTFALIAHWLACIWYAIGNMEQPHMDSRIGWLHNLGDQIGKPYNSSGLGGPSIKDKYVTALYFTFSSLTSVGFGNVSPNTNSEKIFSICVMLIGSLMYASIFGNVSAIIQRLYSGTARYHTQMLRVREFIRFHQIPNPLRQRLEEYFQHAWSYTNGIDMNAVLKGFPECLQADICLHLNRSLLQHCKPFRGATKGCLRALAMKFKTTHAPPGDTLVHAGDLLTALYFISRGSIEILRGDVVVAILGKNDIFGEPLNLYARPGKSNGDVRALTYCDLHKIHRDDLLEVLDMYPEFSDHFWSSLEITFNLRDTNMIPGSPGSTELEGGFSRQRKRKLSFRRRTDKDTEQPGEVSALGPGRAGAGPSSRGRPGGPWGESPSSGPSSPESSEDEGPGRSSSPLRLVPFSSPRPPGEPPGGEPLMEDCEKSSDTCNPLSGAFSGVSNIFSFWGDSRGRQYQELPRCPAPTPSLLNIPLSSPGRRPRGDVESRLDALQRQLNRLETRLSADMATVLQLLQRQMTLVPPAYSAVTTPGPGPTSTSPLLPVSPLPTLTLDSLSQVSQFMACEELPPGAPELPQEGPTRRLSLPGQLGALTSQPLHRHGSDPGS
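U2OS cells were transduced with wild-type KCNH2 virus (2.03 x 10^8 / mL) for 4 h at room temperature, then cultured overnight at 37 C. Thallium flux was read with FluxOr dye. Rate constants were normalized to DMSO controls.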
SW480 rereplic: induces DNA re-replication in SW480 colon adenocarcinoma cells; SW480 DNA re-replication, Hoechst DNA content imaging, 48 h; Potency, µM (top dose mostly 46.1 µM), for inactives: at the top dose re-replication activation, most hits filed as activators; hit rate 1.8% among 340,000; AID 624297; also: potency is read from the fitted curve at half-maximal effect; % of control where 0% means no effect; nearly all actives have a fitted effect of over 55% in size
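Cells (250 per well) received 23 nL compound or DMSO by pin tool and were kept 48 hr at 37 C, 5% CO2. Nuclei were then stained with Hoechst for 40 min and scanned for DNA content.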
Numbers without * were called inactive; i = inactive; ? = inconclusive; nt = not tested or not shown; [ ] = another dose, or the depositor's remark. An excerpt weighted towards active compounds, which were near 7.6% of everything screened. Unless noted, calls follow the shape of the dose curve; as a rule, active = well fitted curve in the direction sought with a large enough effect; inconclusive = small, poorly fitted or top-dose-only effect, or another doubt; inactive = no such curve, though single readings can be large; an effect the other way counts as inactive or inconclusive.

SMILES | KB-V1 cytotox | KB-3-1 tox | KCNH2 3.1 inh | MCF10A rereplic | KCNH2 WT inh | SW480 rereplic
O=C1NC(=O)N(c2ccccc2)C(=O)/C1=C\c1ccc([N+](=O)[O-])s1 | i | i | -22.7 | ? | -4.5 | 20.6µM*
COC(=O)C1=C(c2cccc(OCc3ccccc3)c2)C[C@@H]2CC[C@H]1N2C(=O)NCc1ccc(F)cc1 | ? | i | -1.3 | 4.8% | -4.0 | 11.0%
C[C@@H](Cc1ccccc1)NCCC(c1ccccc1)c1ccccc1 | nt | nt | nt | 7.2%[20.6 µM] | nt | 10.9%[20.6 µM]
C[N+]12CCC(CC1)C(OC(=O)C(O)(c1ccccc1)c1ccccc1)C2 (stereo not given) | i | i | 7.3 | 8.1% | -4.8 | 0.2%
CCC(=Nc1cc(OC)ccc1OC)c1c(O)[nH]c(=O)[nH]c1=O | 2.59µM* | 5.8µM* | -4.8 | 15.6% | 3.0 | 1.6%
Cc1onc(-c2ccccc2Cl)c1C(=O)OCC(=O)c1ccc2c(c1)OCCO2 | ? | i | 0.5 | ? | -12.7 | -8.8%
C[N+]1(C)CCCCC1COC(=O)C(O)(c1ccccc1)c1ccccc1 (stereo not given) | nt | nt | nt | 0.0% | nt | -12.3%
Cc1ccccc1N1C(=O)NC(=O)/C(=C\c2cc(Br)c(N3CCOCC3)o2)C1=O | i | i | 11.7 | 7.31µM* | -10.4 | ?
COc1ccc(CNC(=O)/C=C/c2ccc3[nH]cc(CCN(C)C)c3c2)cc1 | i | i | -5.1 | 6.5% | 2.2 | 3.16µM*
Cc1sc(NC(=O)Cn2c(=O)oc3ccccc32)nc1-c1ccc(Cl)cc1 | i | ? | 0.4 | ? | -4.5 | -2.0%
CCOC(=O)[C@]12Cc3cc(Cl)ccc3[C@H]1N(C1CCCCC1)C(=O)c1ccccc12 | ? | 1.64µM* | nt | nt | nt | nt
CN1CCN(CC(=O)Nc2ccc([N+](=O)[O-])cc2C(=O)c2ccccc2)CC1 | i | i | -110.3* | -27.8% | -102.8* | -9.8%
O=c1[nH]cnc2nc(-c3ccc(N(CCCl)CCCl)cc3)[nH]c12 | ? | ? | -6.3 | 14.6µM* | -5.1 | 9.2µM*
CC(C)c1ccc(OCC(=O)N2CCN(CCc3ccncc3)CC2)cc1 | i | i | nt | nt | nt | nt
COc1ccc(C(=O)CC(c2ccc(OC)c(OC)c2)c2c(O)c3ccccc3oc2=O)cc1OC (stereo not given) | i | i | -17.2 | nt | -2.0 | nt
CCC(NC(=O)OC(C)(C)C)C(=O)Oc1cc(C)cc2oc(=O)c3c(c12)CCC3 (stereo not given) | 14.6µM* | i | -3.1 | 23.7% | -1.0 | 0.8%
COC(=O)C1=C(c2cccc(OC)c2OC)C[C@@H]2CC[C@H]1N2C(=O)NCCS(C)=O (stereo not given in full) | i | i | 5.8 | -0.1% | -162.7* | -3.7%
COC(=O)C1=C(c2ccccc2OCc2ccccc2)C[C@@H]2CC[C@H]1N2C(=O)NCc1ccccc1 | i | ? | nt | ? | nt | -4.7%
O=C1NC(=O)N(Cc2ccccc2)C(=O)/C1=C\c1ccco1 | i | i | 11.9 | 15.7% | 3.8 | 12.4%
[O]=[Sb]([OH])([OH])[c]1ccccc1 | i | ? | nt | nt | nt | nt
O=C1CCCCC1CN1CCCCC1 (stereo not given) | nt | nt | nt | -3.6% | nt | 0.0%
CCCCCn1c(=O)c(C(=O)Nc2ccccc2)c(O)c2ccccc21 | i | i | 4.9 | 12.4% | -1.7 | 0.7%
CCCCCn1c(=O)c(C(=O)Nc2ccccn2)c(O)c2ccccc21 | 6.51µM* | i | 3.7 | -4.1% | -4.7 | 2.9%
O=C(O)CCCc1ccc(N(CCCl)CCCl)cc1 | i | i | -11.4 | ? | -9.7 | ?
COC(=O)C1=C(c2cccc(OCc3ccccc3)c2)C[C@@H]2CC[C@H]1N2C(=O)NCc1ccc2[nH]ccc2c1 | i | ? | -26.2 | 5.17µM* | 1.1 | -2.2%
SMILES | KB-V1 cytotox | KB-3-1 tox | KCNH2 3.1 inh | MCF10A rereplic | KCNH2 WT inh | SW480 rereplic
COC(=O)[C@@H]1[C@@H](C(=O)OC)C2(c3ccccc3-c3ccccc32)N(c2ccc(Cl)cc2)N1C#N | ? | ? | -13.6 | 7.08µM* | 1.4 | 9.2µM*
O=C(Nc1ccc(Oc2ccc(Cl)cc2)c(Cl)c1)c1cc(I)cc(I)c1O | ? | ? | -4.7 | ? | -6.0 | 9.8%
COC(=O)C1=C(c2ccc(F)cc2OCc2ccccc2)C[C@@H]2CC[C@H]1N2C(=O)NCCO | i | i | 15.0 | 4.3% | -4.0 | 2.6%
CCC(=Nc1ccc(OC)cc1OC)c1c(O)[nH]c(=O)[nH]c1=O | 10.3µM* | ? | 1.3 | ? | -21.5 | -9.4%
CC(=O)O[C@H]1CC[C@@]2(C)C(=CC[C@@H]3[C@H]2CC[C@]2(C)C(=O)CC[C@H]32)C1 | nt | nt | nt | ? | nt | -2.2%[20.6 µM]
O=C(CN1CCOCC1)NCC(=O)Nc1ccc(Br)cc1C(=O)c1ccccc1 | i | i | -2.9 | -3.2% | -7.8 | -0.2%
CCOC(=O)[C@]12Cc3cc(OC)ccc3[C@H]1N(C1CCCCC1)C(=O)c1ccccc12 | 2.31µM* | 3.26µM* | nt | nt | nt | nt
Cc1cc(C)cc(-n2c(/C=C/c3cccc(F)c3)nc3ccccc3c2=O)c1 | ? | i | nt | nt | nt | nt
C/C(CC(c1ccccc1)c1c(O)c2ccccc2oc1=O)=N\NC(N)=S (stereo not given) | ? | i | 8.5 | -31.0% | 4.3 | 16.4µM*
CC(=O)OC12COC1CC(O)C1(C)C(=O)C(O)C3=C(C)C(O)CC(O)(C(OC(=O)c4ccccc4)C21)C3(C)C (stereo not given) | i | 0.517µM* | 11.4 | 0.82µM* | -45.1 | 8.2µM*
COc1ccc(NC(=O)CN(C)C(=O)CSC(c2ccccc2)c2ccccc2)cc1 | i | ? | -18.6 | -1.1% | -0.5 | 11.8%
Cc1cccnc1 | i | i | 11.3 | 17.6% | -0.8 | -55.9%
O=C(CN1CC=C(c2ccccc2)CC1)NC(=O)NC1CCCCC1 | i | i | 7.6 | 20.6µM* | 1.0 | -22.3%[1.84 µM]
COc1ccc(N=C(C)c2c(O)[nH]c(=O)[nH]c2=O)cc1 | ? | i | 4.9 | ? | -7.5 | -91.0%
C[C@H]1C[C@@H](C)C(=O)[C@@H]([C@H](O)CC2CC(=O)NC(=O)C2)C1 | ? | 3.26µM* | 2.6 | 4.61µM* | 1.3 | ?
COc1ccc(OCC(=O)N2CCN(Cc3c[nH]c4ccccc34)CC2)cc1 | 16.4µM* | i | -3.4 | 15.2% | 0.9 | -2.8%
O=C(CF)N(O)c1ccc(C=Cc2ccccc2)cc1 | i | i | nt | 6.51µM* | 26.4 | 10.3µM*

Source: PubChem (National Center for Advancing Translational Sciences (NCATS))
